Assay outcomes: PubChem BioAssay, National Center for Advancing Translational Sciences (NCATS)
KB-3-1 tox: kills parental KB-3-1 adenocarcinoma cells; 400,000 tested, 1.4% active; KB-3-1 viability, CellTiter-Glo ATP luminescence, 72 h; AID 1347075; Potency, µM (highest dose often 46.1 µM), most hits filed as cytotoxic; note: % is set by controls: 0 for no effect and ±100 for the full control effect; nearly all actives have a fitted effect of over 60% in size
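Parental KB-3-1 adenocarcinoma cells in phenol-red-free DMEM with 10% FBS were pin-treated with compounds at several concentrations, incubated 72 h at 37 °C, and viability read by CellTiter-Glo luminescence; concentration-effect curves were fitted after normalization.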
SW480 rereplic: induces DNA re-replication in SW480 colon adenocarcinoma cells; 340,000 tested, 1.8% active; SW480 DNA re-replication, Hoechst DNA content imaging, 48 h; AID 624297; Potency, µM (top dose mostly 46.1 µM), inactives show at the highest dose re-replication activation, hits mostly activators; note: % of control where 0% means no effect; nearly all actives have a fitted effect of over 55% in size
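SW480 cells exposed to compounds for 48 hr at 37 C, 5% CO2, then Hoechst-stained 40 min. Nuclear DNA content imaged by fluorescence scanning (405 nm excitation, 500-530 nm emission); re-replication scored as increased high-intensity nuclei.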
HT1080 IDH1KD tx: kills HT-1080 cells with IDH1 knockdown; HT-1080 IDH1 knockdown viability, ATP luminescence, 48 h; Potency, µM (top dose mostly 46.1 µM), inactives show at the highest dose activity, negative = toxicity, actives largely listed as cytotoxic; 360,000 tested, 2% active; AID 686971;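 note: 0% = DMSO wells and -100% = cell-free medium wells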
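HT-1080-IDH1KD cells (IDH1 knocked down), 750/well in RPMI with 5% FBS, treated with compound 48 h at 37 degrees C. Viability by CellTiter-Glo luminescence, normalised to DMSO and no-cell wells; concentration-response curves classed.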
MCF10A rerep: inducers of DNA re-replication in MCF 10A breast cells. Potency, µM (top dose mostly 46.1 µM), for inactives: at the top dose activity, positive = re-replication, hits mostly activators. AID 624296. 350,000 tested, 2.9% active. MCF 10A DNA re-replication, Hoechst nuclear intensity, 48 h; note: % of control where 0% means no effect; nearly all actives have a fitted effect of over 50% in size
HT1080NT lethal: kills 2HG-producing HT-1080-NT fibrosarcoma cells; 360,000 tested, 1.6% active; HT-1080-NT fibrosarcoma viability, CellTiter-Glo ATP luminescence, 48 h; AID 686970; Potency, µM (highest dose often 46.1 µM), for the others: at the top dose activity, negative = less viability, most hits filed as cytotoxic;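 note: NT is the 2HG producing partner of a matched IDH1 knockdown line; 0% = DMSO-treated cells and -100% = media-only wells without cells; nearly all actives have a fitted effect of over 55% in size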
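Luminescent CellTiter-Glo readout after 48 hours of compound exposure at 37 degrees C defined viability of HT-1080-NT cells. Activity was normalized to DMSO wells and cell-free media wells; concentration-response curves were fitted and assigned curve classes.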
KB-V1 MDR tox: KB-V1 MDR subline cytotoxicity; KB-V1 MDR cells viability, CellTiter-Glo, 72 h; Potency, µM (titrated, usually from 46.1 µM), usual class: cytotoxic; 400,000 tested, 3.4% active; note: % is set by controls: 0 for no effect and ±100 for the full control effect; nearly all actives have a fitted effect of over 60% in size
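Cytotoxicity via CellTiter-Glo luminescence after 72 h compound exposure at 37 degrees C. Cells: drug-selected KB-V1 line, DMEM phenol-red free plus 10% FBS. Compounds tested at multiple concentrations; normalized data fitted to concentration-effect curves.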
* = called active by the depositor; [ ] = another dose, or the depositor's remark. Compounds with a hit are over-represented: about 7.9% of the library has one in this group of screens. Calls come from the whole dose curve; as a rule, active = well fitted curve in the direction sought with a large enough effect; inconclusive = small, poorly fitted or top-dose-only effect, or another doubt; inactive = no such curve, though single readings can be large; an effect the other way counts as inactive or inconclusive. Potency is the fitted concentration of half-maximal effect.

`O=C(NC1CCCCC1)c1ccc(S(=O)(=O)N2CCCC2)cc1` gave KB-3-1 tox inactive, SW480 rereplic 0.5%, HT1080 IDH1KD tx -0.5%, MCF10A rerep 13.6%, HT1080NT lethal 11.5% and KB-V1 MDR tox 16.4µM*.
`O=C(/C=C/c1ccc(Br)cc1)N1CCN(c2cccc(C(F)(F)F)c2)CC1` gave KB-3-1 tox inconclusive, SW480 rereplic 9.2%, HT1080 IDH1KD tx -9.1%, MCF10A rerep 13µM*, HT1080NT lethal inconclusive and KB-V1 MDR tox inconclusive.
`COCCNC(=O)CSc1nc2ccccc2c(=O)n1CCCC(=O)NCc1ccccc1` gave KB-3-1 tox inactive, SW480 rereplic 2.9%, HT1080 IDH1KD tx 7.3%, MCF10A rerep 0.1%, HT1080NT lethal -0.8% and KB-V1 MDR tox 16.4µM*.
`CCCCOc1ccccc1NC(=O)Cn1c(-c2nonc2N)nc2ccccc21` gave KB-3-1 tox 4.61µM*, SW480 rereplic inconclusive, HT1080 IDH1KD tx 1.3µM*, MCF10A rerep 0.794µM*, HT1080NT lethal 1.46µM* and KB-V1 MDR tox 1.84µM*.
`Cc1ccccc1Cn1nnc(C(=O)Nc2cccc(C)c2C)c1N` gave KB-3-1 tox inconclusive, SW480 rereplic 3.1%, HT1080 IDH1KD tx -3.2%, MCF10A rerep 14.6µM*, HT1080NT lethal -9.6% and KB-V1 MDR tox 13µM*.
Cc1ccccc1NS(=O)(=O)c1ccc(C(=O)NCC(c2ccccc2)N(C)C)cc1 (stereo not given) was read as KB-3-1 tox inactive, SW480 rereplic -20.0%, HT1080 IDH1KD tx -25.6%, MCF10A rerep inconclusive, HT1080NT lethal 0.1% and KB-V1 MDR tox inconclusive.
`CN(Cc1c(C(=O)N/N=C/c2ccccc2O)nnn1-c1nonc1N)C1CCCCC1` gave KB-3-1 tox 18.4µM*, HT1080 IDH1KD tx inconclusive, HT1080NT lethal 11.6µM* and KB-V1 MDR tox inconclusive.
CC1CCC(NC(=O)c2ccc3c(c2)S(=O)(=O)c2ccccc2C3=O)CC1 (stereo not given) was read as KB-3-1 tox inactive, SW480 rereplic 7.9%, HT1080 IDH1KD tx -1.2%, MCF10A rerep 16.0%, HT1080NT lethal -1.4% and KB-V1 MDR tox inactive.
Screening NS(=O)(=O)c1ccc2c(c1)C(=NO)c1cc(S(N)(=O)=O)ccc1-2 returned KB-3-1 tox inactive, SW480 rereplic -1.6%, HT1080 IDH1KD tx -4.2%, MCF10A rerep 0.9%, HT1080NT lethal -0.6% and KB-V1 MDR tox inconclusive.
`C/C(=N\N=C(/N)SC1CC(=O)N(c2ccccc2)C1=O)c1cccs1` (stereo not given) gave KB-3-1 tox inactive, SW480 rereplic 3.66µM*, HT1080 IDH1KD tx 19.1%[9.24 µM], MCF10A rerep 2.31µM*, HT1080NT lethal inconclusive and KB-V1 MDR tox inactive.
For CS(=O)(=O)c1ccc(C(=O)OCC(=O)N2CCN(CCC3CCCCC3)CC2)cc1[N+](=O)[O-] the results were KB-3-1 tox 6.51µM* and KB-V1 MDR tox 23.1µM*.
For Cc1nc2ccc(C(=O)N3CCN(c4ccccc4)CC3)cn2c1N(C)C(=O)CCc1ccccc1 the results were KB-3-1 tox inactive, HT1080 IDH1KD tx 2.7%, HT1080NT lethal 1.5% and KB-V1 MDR tox inactive.
For CC(C)Nc1cccc(S(=O)(=O)N2CCCN(S(=O)(=O)c3ccc4c(c3)OCCO4)CC2)c1 the results were KB-3-1 tox inactive and KB-V1 MDR tox inactive.
CCc1cc(SC#N)cc(CC)c1NC(=O)CCl was read as KB-3-1 tox 20.6µM*, SW480 rereplic 23.1µM*, HT1080 IDH1KD tx 20.6µM*, MCF10A rerep 16.4µM*, HT1080NT lethal inconclusive and KB-V1 MDR tox inconclusive.
Screening O=c1[nH]c(=O)n(C2OC(CO)C(O)C2O)cc1F (stereo not given) returned KB-3-1 tox 20.6µM*, SW480 rereplic 1.03µM*, HT1080 IDH1KD tx 0.92µM*, MCF10A rerep inconclusive, HT1080NT lethal 10.3µM* and KB-V1 MDR tox 20.6µM*.
